{"source": "PubChem BioAssay AID463190", "about": "(Sanford-Burnham Center for Chemical Genomics, 2010)", "note": "Screen size: about 330,000 compounds; about 7,300 (2.2%) were called active. What follows is part of a selection rich in actives, with near analogues and random picks from the rest. A number with no mark means an inactive call.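 Rule for the calls: active = inhibition of at least 40%; inactive = the rest.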", "data": [{"assay": "growth inhibitors of tim10-1 mutant yeast, primary screen, luminescence, uHTS (AID 463190);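 note: mutant grown at 25 °C; 0% = DMSO wells with yeast and 100% = wells holding no yeast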", "details": "S. cerevisiae tim10-1 ts strain growth, BacTiter-Glo, 24 h; at 20 µM; stronger effect = higher value", "values": [{"smiles": "CNC(=S)NNC(=O)c1oc2nc(-c3ccccc3)cc(-c3ccco3)c2c1N", "inhibition": "18.1%"}, {"smiles": "CC(C)N(C(=O)CN1CCN(S(=O)(=O)c2ccc(Br)s2)CC1)C(C)C", "inhibition": "16.4%"}, {"smiles": "Clc1cccc(-c2nc(NCC3CCCO3)c3ccccc3n2)c1", "note": "(stereo not drawn)", "inhibition": "17.9%"}, {"smiles": "CSC1=N/C(=C\\C=C\\c2cccs2)C(=O)S1", "inhibition": "47.1% (active)"}, {"smiles": "COc1cc2c(cc1OC)C(C(=O)Nc1cc(C)c(OC)c(C)c1)CC(=O)N2", "note": "(stereo not drawn)", "inhibition": "-5.96%"}, {"smiles": "O=C(CSC(=S)N1CCCCC1)c1c(F)cccc1F", "inhibition": "9.67%"}, {"smiles": "O=C(Nc1cccc(Cl)c1)c1cc(S(=O)(=O)N2CCCCC2)c[nH]1", "inhibition": "-3.59%"}, {"smiles": "CCCCC(=O)Nc1nc(C)c(-c2csc(Nc3ccc(Cl)cc3)n2)s1", "inhibition": "42.5% (active)"}, {"smiles": "ONC(=Nc1ccccc1)c1ccccc1Cl", "inhibition": "18.6%"}, {"smiles": "S=c1nc(C23CC4CC(CC(C4)C2)C3)nc2sccn12", "inhibition": "-12.4%"}, {"smiles": "O=C(CN1CCN(Cc2ccc(F)cc2Cl)C1=O)NCc1cccs1", "inhibition": "12.6%"}, {"smiles": "CC(C)Oc1ccc(CC(=O)NNC(=S)Nc2ccc(Br)cc2)cc1", "inhibition": "17.7%"}, {"smiles": "Cc1ccc(CS(=O)(=O)c2ncc(Cl)c(C(=O)Nc3nnc(C)s3)n2)cc1", "inhibition": "20.6%"}, {"smiles": "NS(=O)(=O)c1cc2c(cc1Cl)NC(C(Cl)Cl)NS2(=O)=O", "note": "(stereo not drawn)", "inhibition": "0.045%"}, {"smiles": "CC(Nc1nc(C(F)(F)F)nc2ccccc12)c1cccs1", "note": "(stereo not drawn)", "inhibition": "42.6% (active)"}, {"smiles": "CCN(CC)CCN(C(=O)c1cccc([N+](=O)[O-])c1)c1nc2ccc(OC)cc2s1", "inhibition": "12.5%"}, {"smiles": "O=S(=O)(Nc1cc(Cl)ccc1N1CCOCC1)c1ccccc1Cl", "inhibition": "12%"}, {"smiles": "COc1ccc(CNC(=O)[C@@H]2CC=C[C@@H]3CCN(C4CC4)C(=O)[C@@H]32)cc1", "inhibition": "6.25%"}, {"smiles": "COc1ccc(CN(C)C(C)C(=O)NC2CCCc3ccccc32)cc1", "note": "(stereo not drawn)", "inhibition": "23.2%"}, {"smiles": "Cn1c(=O)c(C(=O)Nc2ncccn2)c(O)c2ccccc21", "inhibition": "25.2%"}, {"smiles": "Cc1ccc(C(C[N+](=O)[O-])c2c(C)cc3ccccn23)cc1", "note": "(stereo not drawn)", "inhibition": "41.6% (active)"}, {"smiles": "CC(=O)NC(Cc1ccccc1)C(=O)NC1CCN(c2ncccc2[N+](=O)[O-])CC1", "note": "(stereo not drawn)", "inhibition": "10.4%"}, {"smiles": "CCOC(=O)N1CCC(N2Cc3cccc(C(=O)Nc4c(C)cccc4CC)c3C2=O)CC1", "inhibition": "51% (active)"}, {"smiles": "O=S(=O)(c1cccs1)N1CCN(CCOc2ccccc2)CC1", "inhibition": "8.64%"}, {"smiles": "C=CS(=O)c1sc(Cl)c(N2CCOCC2)c1[N+](=O)[O-]", "note": "(stereo not drawn)", "inhibition": "79.3% (active)"}, {"smiles": "COc1cccc2c1OCC1COc3c(c(=O)n(C)c(=O)n3C)C21", "note": "(stereo not drawn)", "inhibition": "-6.86%"}, {"smiles": "CCOc1cc(C)ccc1OCc1nnc(SCC(=O)Nc2cccc(C(=O)O)c2)n1-c1ccccc1", "inhibition": "4.93%"}, {"smiles": "S=c1[nH]c2ccccc2c2ccccc12", "inhibition": "40.1% (active)"}, {"smiles": "Cc1ccc(C(=O)O)cc1S(=O)(=O)NCC1CCCO1", "note": "(stereo not drawn)", "inhibition": "-1.57%"}, {"smiles": "Cc1nn(-c2ccccc2)c2sc(C(=O)N(Cc3ccco3)C(C)C(=O)NC(C)(C)C)cc12", "note": "(stereo not drawn)", "inhibition": "14.2%"}, {"smiles": "CCOC(=O)C1Cn2c(nc3c(c2=O)C(C)(CC)Cc2ccccc2-3)S1", "note": "(stereo not drawn)", "inhibition": "40.7% (active)"}, {"smiles": "CCCCCCC(=O)N(O)C1CC(=O)N(c2ccccc2)C1=O", "note": "(stereo not drawn)", "inhibition": "33.7%"}, {"smiles": "CCOc1ccc(CCNC(=O)COC(=O)c2c(OC)cccc2OC)cc1OCC", "inhibition": "8.9%"}, {"smiles": "Cc1ccc(S(=O)(=O)NCCC(c2ccccc2)c2ccccc2)cc1C(=O)O", "inhibition": "25.2%"}, {"smiles": "CCCn1nc(C(=O)NNC(=O)CCOc2ccccc2OCC)c2ccccc2c1=O", "inhibition": "17.6%"}, {"smiles": "CCOCCCNC(=O)c1ccc(CS(=O)(=O)c2cccc(C(F)(F)F)c2)o1", "inhibition": "6.36%"}, {"smiles": "Cc1cc([N+](=O)[O-])nn1CCCC(=O)Nc1cccnc1Cl", "inhibition": "16.8%"}, {"smiles": "O=[N+]([O-])c1ccc2nc(-c3ccccn3)[nH]c2c1", "inhibition": "34.1%"}, {"smiles": "Cc1cc2ccccn2c1C(=O)c1cccc(F)c1", "inhibition": "-8.04%"}, {"smiles": "Cc1ccccc1Nc1nnc(SCC(=O)c2cc3ccccc3o2)s1", "inhibition": "43.5% (active)"}, {"smiles": "Cc1ccc(CC(=O)Nc2ccc(OC(F)F)c(Cl)c2)cc1C", "inhibition": "15.6%"}, {"smiles": "Cc1ccc(CSCC(N)C(=O)O)cc1", "note": "(stereo not drawn)", "inhibition": "13.8%"}, {"smiles": "COC(C(=O)NCc1ccccc1C)c1ccccc1", "note": "(stereo not drawn)", "inhibition": "-2.01%"}, {"smiles": "CCC(C)N(C)C1CCN(C(=S)Nc2ccc(OC)cc2)CC1", "note": "(stereo not drawn)", "inhibition": "2.23%"}, {"smiles": "COc1ccccc1C(=O)NNC(=O)c1ccc(NC(=O)c2ccccc2)cc1", "inhibition": "-9.84%"}, {"smiles": "CC(=NCc1ccc2c(c1)OCO2)C1=C(O)c2ccccc2C1=O", "inhibition": "61.2% (active)"}, {"smiles": "CCN1C(=O)[C@@H]2[C@@H](c3ccc(-c4cccc(Cl)c4)cc3)N3CCC[C@@]3(C(=O)OC)[C@@H]2C1=O", "inhibition": "30.1%"}, {"smiles": "O=C(CCn1nnnc1CN1CCOCC1)N1CCC(c2ccccc2Cl)C1", "note": "(stereo not drawn)", "inhibition": "15.3%"}, {"smiles": "COc1ccc(NC(=O)c2sc(N3CCOCC3)nc2-c2ccccc2)c(OC)c1", "inhibition": "33.9%"}, {"smiles": "COCCN(Cc1ccccc1)C(=O)Cc1ccc(S(=O)(=O)N2CCOCC2)s1", "inhibition": "18.8%"}, {"smiles": "CCOc1ccc(CN2CCN(Cc3ccc(C)o3)CC2CCO)cc1", "note": "(stereo not drawn)", "inhibition": "5.81%"}, {"smiles": "Cc1[nH]n(-c2ccc([N+](=O)[O-])cc2)c(=O)c1C=NCCN1CCN(C(=O)c2ccccc2F)CC1", "inhibition": "42.3% (active)"}, {"smiles": "Cn1c2ccccc2n2c(=O)c(=O)n(CC(=O)c3ccc(F)cc3)nc12", "inhibition": "-14.7%"}, {"smiles": "Cc1ccc(OCC(=O)Nn2cnc3ccccc32)cc1", "inhibition": "1.81%"}, {"smiles": "CN(Cc1ccccc1)CC(O)COc1ccc(CNCc2cc3ccccc3s2)cc1", "note": "(stereo not drawn)", "inhibition": "-10.1%"}, {"smiles": "Cn1ncc(Br)c1C(=O)NCc1cccs1", "inhibition": "1.74%"}, {"smiles": "O=C(CN1C(=O)c2ccccc2S1(=O)=O)NC1CCCCC1", "inhibition": "7.88%"}, {"smiles": "O=C(COC(=O)c1ccccc1Br)Nc1nnc(-c2ccccc2)o1", "inhibition": "0.631%"}, {"smiles": "C[N+]1(CC(O)COc2ccccc2)CCN(C(=O)c2ccc([N+](=O)[O-])cc2)CC1", "note": "(stereo not drawn)", "inhibition": "-0.233%"}, {"smiles": "NS(=O)(=O)c1ccc(N=Nc2c(O)[nH]c3ccc(Br)cc23)cc1", "inhibition": "-13%"}, {"smiles": "Fc1cccc2ncnc(OCc3ccccc3)c12", "inhibition": "5.91%"}, {"smiles": "CCc1ccccc1NC1c2ccccc2C(=O)N1c1cccnc1", "note": "(stereo not drawn)", "inhibition": "36.7%"}, {"smiles": "O=C(c1ccc(S(=O)(=O)c2ccccc2)cc1)N1CCCCCC1", "inhibition": "15.7%"}]}]}
